# ± gives the standard deviation.
# Assays:
# Assay in all cases: peptide microarray binding signal (635 nm), min-max normalized on array (fraction of array maximum); higher = stronger binding
# Details in all cases: peptide region: H2B 7-19
# [1] = target: T1, HaloTag-ATRX ADD domain (163-292)
# T1 chain: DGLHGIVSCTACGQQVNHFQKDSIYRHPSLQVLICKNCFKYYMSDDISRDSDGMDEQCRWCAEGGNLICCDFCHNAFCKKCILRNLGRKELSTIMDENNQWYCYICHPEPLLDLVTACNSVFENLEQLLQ
# Method: (§1)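 Histone 13-mer peptides were synthesized as cellulose conjugates with a C-terminal 20-atom PEG linker and printed in triplicate on nitrocellulose. The sequence given is the unmodified backbone; PTMs (Kme1/2/3, Kac, Sph/Tph, Rme/Rme2a/Rme2s, Rcit) are listed in the label and the 'peptide modifications' condition. Slides were probed at 4 °C for 1 h with biotin-labelled (HQ)5-HaloTag reader fusions (ATRX-ADD, ING2-PHD) then streptavidin-Alexa647, or with rabbit histone antibodies then anti-rabbit Alexa647. The mean 635 nm signal of the triplicate spots was scaled 0-1 between the lowest and highest values on each array.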
# [2] = target: HaloTag-ING2 PHD (mouse Ing2 200-280)
# Method: as §1
# [3] = target: anti-H3K4me3 antibody ab8580
# Method: as §1
# [4] = target: anti-H3K9me3 antibody ab8898
# Method: as §1
# [5] = peptide modifications: H2BK11ac H2BK12ac, binder concentration: 1:2,000 dilution
# [6] = peptide modifications: H2BK11ac H2BK12ac, binder concentration: 1:10,000 dilution
# [7] = peptide modifications: H2BK11ac H2BK15ac H2BK16ac, binder concentration: 1:2,000 dilution
# [8] = peptide modifications: H2BK11ac H2BK15ac H2BK16ac, binder concentration: 1:10,000 dilution
# [9] = peptide modifications: H2BK11ac H2BK15ac, binder concentration: 1:2,000 dilution
# [10] = peptide modifications: H2BK11ac H2BK15ac, binder concentration: 1:10,000 dilution
# [11] = peptide modifications: H2BK11ac H2BK16ac, binder concentration: 1:2,000 dilution
# [12] = peptide modifications: H2BK11ac H2BK16ac, binder concentration: 1:10,000 dilution
# [13] = peptide modifications: H2BK11ac H2BS14ph H2BK15ac H2BK16ac, binder concentration: 1:2,000 dilution
# [14] = peptide modifications: H2BK11ac H2BS14ph H2BK15ac H2BK16ac, binder concentration: 1:10,000 dilution
# [15] = peptide modifications: H2BK11ac H2BS14ph H2BK15ac, binder concentration: 1:2,000 dilution
# [16] = peptide modifications: H2BK11ac H2BS14ph H2BK15ac, binder concentration: 1:10,000 dilution
# [17] = peptide modifications: H2BK11ac H2BS14ph H2BK16ac, binder concentration: 1:2,000 dilution
# [18] = peptide modifications: H2BK11ac H2BS14ph H2BK16ac, binder concentration: 1:10,000 dilution
# [19] = peptide modifications: H2BK11ac, binder concentration: 1:2,000 dilution
# [20] = peptide modifications: H2BK11ac, binder concentration: 1:10,000 dilution
# [21] = peptide modifications: H2BK12ac H2BK15ac H2BK16ac, binder concentration: 1:2,000 dilution
# [22] = peptide modifications: H2BK12ac H2BK15ac H2BK16ac, binder concentration: 1:10,000 dilution
# [23] = peptide modifications: H2BK12ac H2BK15ac, binder concentration: 1:2,000 dilution
# [24] = peptide modifications: H2BK12ac H2BK15ac, binder concentration: 1:10,000 dilution
binder,measurement,setting,value
APAPKKGSKKAVT [H2B 7-19 A P A P Kac Kac G S K K A V T],peptide microarray binding signal,"[1]; peptide modifications: H2BK11ac H2BK12ac, binder concentration: 50 nM",0.00411 ± 0.00015
same,peptide microarray binding signal,"[1]; peptide modifications: H2BK11ac H2BK12ac, binder concentration: 500 nM",0.0031 ± 0.001
same,peptide microarray binding signal,"[2]; peptide modifications: H2BK11ac H2BK12ac, binder concentration: 10 nM",0.00603 ± 0.00082
same,peptide microarray binding signal,"[2]; peptide modifications: H2BK11ac H2BK12ac, binder concentration: 100 nM",0.00822 ± 0.001
same,peptide microarray binding signal,[3]; [5],0.000245 ± 2.6e-06
same,peptide microarray binding signal,[3]; [6],0.000913 ± 1.6e-05
same,peptide microarray binding signal,[4]; [5],0.000906 ± 4.5e-05
same,peptide microarray binding signal,[4]; [6],0.00127 ± 1.3e-05
APAPKKGSKKAVT [H2B 7-19 A P A P Kac K G S Kac Kac A V T],peptide microarray binding signal,"[1]; peptide modifications: H2BK11ac H2BK15ac H2BK16ac, binder concentration: 50 nM",0.005642 ± 4e-05
same,peptide microarray binding signal,"[1]; peptide modifications: H2BK11ac H2BK15ac H2BK16ac, binder concentration: 500 nM",0.0203 ± 0.002
same,peptide microarray binding signal,"[2]; peptide modifications: H2BK11ac H2BK15ac H2BK16ac, binder concentration: 10 nM",0.00776 ± 0.00056
same,peptide microarray binding signal,"[2]; peptide modifications: H2BK11ac H2BK15ac H2BK16ac, binder concentration: 100 nM",0.0162 ± 0.0017
same,peptide microarray binding signal,[3]; [7],0.0139 ± 0.0047
same,peptide microarray binding signal,[3]; [8],0.00245 ± 0.0001
same,peptide microarray binding signal,[4]; [7],0.00378 ± 0.00028
same,peptide microarray binding signal,[4]; [8],0.00254 ± 0.0001
APAPKKGSKKAVT [H2B 7-19 A P A P Kac K G S Kac K A V T],peptide microarray binding signal,"[1]; peptide modifications: H2BK11ac H2BK15ac, binder concentration: 50 nM",0.00295 ± 3.3e-05
same,peptide microarray binding signal,"[1]; peptide modifications: H2BK11ac H2BK15ac, binder concentration: 500 nM",0.00457 ± 5.4e-05
same,peptide microarray binding signal,"[2]; peptide modifications: H2BK11ac H2BK15ac, binder concentration: 10 nM",0.00686 ± 0.00014
same,peptide microarray binding signal,"[2]; peptide modifications: H2BK11ac H2BK15ac, binder concentration: 100 nM",0.0056 ± 0.00049
same,peptide microarray binding signal,[3]; [9],0.00319 ± 0.0012
same,peptide microarray binding signal,[3]; [10],0.000913 ± 2.8e-05
same,peptide microarray binding signal,[4]; [9],0.00104 ± 1.4e-05
same,peptide microarray binding signal,[4]; [10],0.0015 ± 4.4e-05
APAPKKGSKKAVT [H2B 7-19 A P A P Kac K G S K Kac A V T],peptide microarray binding signal,"[1]; peptide modifications: H2BK11ac H2BK16ac, binder concentration: 50 nM",0.00401 ± 5.5e-05
same,peptide microarray binding signal,"[1]; peptide modifications: H2BK11ac H2BK16ac, binder concentration: 500 nM",0.0108 ± 0.00051
same,peptide microarray binding signal,"[2]; peptide modifications: H2BK11ac H2BK16ac, binder concentration: 10 nM",0.00788 ± 0.0021
same,peptide microarray binding signal,"[2]; peptide modifications: H2BK11ac H2BK16ac, binder concentration: 100 nM",0.00751 ± 0.00032
same,peptide microarray binding signal,[3]; [11],0.00815 ± 0.00023
same,peptide microarray binding signal,[3]; [12],0.00108 ± 1.9e-05
same,peptide microarray binding signal,[4]; [11],0.00178 ± 9e-05
same,peptide microarray binding signal,[4]; [12],0.00133 ± 4.6e-05
APAPKKGSKKAVT [H2B 7-19 A P A P Kac K G Sph Kac Kac A V T],peptide microarray binding signal,"[1]; peptide modifications: H2BK11ac H2BS14ph H2BK15ac H2BK16ac, binder concentration: 50 nM",0.00323 ± 0.00013
same,peptide microarray binding signal,"[1]; peptide modifications: H2BK11ac H2BS14ph H2BK15ac H2BK16ac, binder concentration: 500 nM",0.00167 ± 0.00033
same,peptide microarray binding signal,"[2]; peptide modifications: H2BK11ac H2BS14ph H2BK15ac H2BK16ac, binder concentration: 10 nM",0.00388 ± 8.9e-05
same,peptide microarray binding signal,"[2]; peptide modifications: H2BK11ac H2BS14ph H2BK15ac H2BK16ac, binder concentration: 100 nM",0.00269 ± 0.00017
same,peptide microarray binding signal,[3]; [13],0.000245 ± 1e-05
same,peptide microarray binding signal,[3]; [14],0.0012 ± 4.3e-05
same,peptide microarray binding signal,[4]; [13],0.000529 ± 1.3e-05
same,peptide microarray binding signal,[4]; [14],0.000865 ± 1.8e-05
APAPKKGSKKAVT [H2B 7-19 A P A P Kac K G Sph Kac K A V T],peptide microarray binding signal,"[1]; peptide modifications: H2BK11ac H2BS14ph H2BK15ac, binder concentration: 50 nM",0.00176 ± 7.1e-05
same,peptide microarray binding signal,"[1]; peptide modifications: H2BK11ac H2BS14ph H2BK15ac, binder concentration: 500 nM",0.00238 ± 7.9e-05
same,peptide microarray binding signal,"[2]; peptide modifications: H2BK11ac H2BS14ph H2BK15ac, binder concentration: 10 nM",0.00286 ± 8.4e-05
same,peptide microarray binding signal,"[2]; peptide modifications: H2BK11ac H2BS14ph H2BK15ac, binder concentration: 100 nM",0.00149 ± 3.1e-05
same,peptide microarray binding signal,[3]; [15],0.00157 ± 4.2e-05
same,peptide microarray binding signal,[3]; [16],0.000742 ± 1.3e-05
same,peptide microarray binding signal,[4]; [15],0.000393 ± 1e-05
same,peptide microarray binding signal,[4]; [16],0.000692 ± 7.3e-06
APAPKKGSKKAVT [H2B 7-19 A P A P Kac K G Sph K Kac A V T],peptide microarray binding signal,"[1]; peptide modifications: H2BK11ac H2BS14ph H2BK16ac, binder concentration: 50 nM",0.00207 ± 8.4e-05
same,peptide microarray binding signal,"[1]; peptide modifications: H2BK11ac H2BS14ph H2BK16ac, binder concentration: 500 nM",0.00281 ± 2.2e-05
same,peptide microarray binding signal,"[2]; peptide modifications: H2BK11ac H2BS14ph H2BK16ac, binder concentration: 10 nM",0.00227 ± 3.4e-05
same,peptide microarray binding signal,"[2]; peptide modifications: H2BK11ac H2BS14ph H2BK16ac, binder concentration: 100 nM",0.00128 ± 1.3e-05
same,peptide microarray binding signal,[3]; [17],0.000396 ± 1.2e-05
same,peptide microarray binding signal,[3]; [18],0.000514 ± 5.5e-06
same,peptide microarray binding signal,[4]; [17],0.000242 ± 6.7e-06
same,peptide microarray binding signal,[4]; [18],0.000461 ± 8.7e-06
APAPKKGSKKAVT [H2B 7-19 A P A P Kac K G S K K A V T],peptide microarray binding signal,"[1]; peptide modifications: H2BK11ac, binder concentration: 50 nM",0.00367 ± 0.00044
same,peptide microarray binding signal,"[1]; peptide modifications: H2BK11ac, binder concentration: 500 nM",0.00667 ± 0.0024
same,peptide microarray binding signal,"[2]; peptide modifications: H2BK11ac, binder concentration: 10 nM",0.00227 ± 7.3e-05
same,peptide microarray binding signal,"[2]; peptide modifications: H2BK11ac, binder concentration: 100 nM",0.00432 ± 0.00029
same,peptide microarray binding signal,[3]; [19],0.000264 ± 1.1e-05
same,peptide microarray binding signal,[3]; [20],0.000628 ± 6.7e-06
same,peptide microarray binding signal,[4]; [19],0.000408
same,peptide microarray binding signal,[4]; [20],0.000519 ± 5.6e-06
APAPKKGSKKAVT [H2B 7-19 A P A P K Kac G S Kac Kac A V T],peptide microarray binding signal,"[1]; peptide modifications: H2BK12ac H2BK15ac H2BK16ac, binder concentration: 50 nM",0.00505 ± 0.00068
same,peptide microarray binding signal,"[1]; peptide modifications: H2BK12ac H2BK15ac H2BK16ac, binder concentration: 500 nM",0.00719 ± 0.0027
same,peptide microarray binding signal,"[2]; peptide modifications: H2BK12ac H2BK15ac H2BK16ac, binder concentration: 10 nM",0.00621 ± 0.0005
same,peptide microarray binding signal,"[2]; peptide modifications: H2BK12ac H2BK15ac H2BK16ac, binder concentration: 100 nM",0.00631 ± 0.00038
same,peptide microarray binding signal,[3]; [21],0.00068 ± 9e-05
same,peptide microarray binding signal,[3]; [22],0.001541 ± 1.5e-05
same,peptide microarray binding signal,[4]; [21],0.00104 ± 4.9e-05
same,peptide microarray binding signal,[4]; [22],0.00133 ± 4e-05
APAPKKGSKKAVT [H2B 7-19 A P A P K Kac G S Kac K A V T],peptide microarray binding signal,"[1]; peptide modifications: H2BK12ac H2BK15ac, binder concentration: 50 nM",0.00342 ± 5.6e-05
same,peptide microarray binding signal,"[1]; peptide modifications: H2BK12ac H2BK15ac, binder concentration: 500 nM",0.00938 ± 0.0002
same,peptide microarray binding signal,"[2]; peptide modifications: H2BK12ac H2BK15ac, binder concentration: 10 nM",0.00609 ± 0.00019
same,peptide microarray binding signal,"[2]; peptide modifications: H2BK12ac H2BK15ac, binder concentration: 100 nM",0.00503 ± 0.00011
same,peptide microarray binding signal,[3]; [23],0.00285 ± 0.0017
same,peptide microarray binding signal,[3]; [24],0.0012 ± 3.2e-05
same,peptide microarray binding signal,[4]; [23],0.000966 ± 7.9e-05
same,peptide microarray binding signal,[4]; [24],0.000923 ± 9.6e-06
